Experimental data as given in PubChem BioAssay (NCI).
This is part of a sample that, as a whole, favours compounds with a hit. Of some 83,000 tested, about 20% had one in any assay.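 96-well plates, one dose, 48 hours. Percent growth reported; active if below 10.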 Values without a mark were called inactive. Active and inactive are the calls of the source.

Key:
Assay in all cases: NCI-60 one-dose screen, 48 h (100 = growth as untreated, 0 = no growth, -100 = all killed)
Details in all cases: 10 µM unless noted
[1] = system: SR leukemia
[2] = system: RPMI-8226 leukemia
[3] = system: OVCAR-8 ovarian
[4] = system: OVCAR-5 ovarian
[5] = system: OVCAR-4 ovarian
[6] = system: SK-OV-3 ovarian
[7] = system: OVCAR-3 ovarian
[8] = system: HS 578T breast
[9] = system: NCI/ADR-RES ovarian
[10] = system: T-47D breast
[11] = system: BT-549 breast
[12] = system: MDA-MB-435 melanoma
[13] = system: SW-620 colon
[14] = system: MCF7 breast
[15] = system: HCT-116 colon
[16] = system: HCC-2998 colon
[17] = system: KM12 colon
[18] = system: IGROV1 ovarian

Row | SMILES | growth [1] | growth [2] | growth [3] | growth [4] | growth [5] | growth [6] | growth [7] | growth [8] | growth [9] | growth [10] | growth [11] | growth [12] | growth [13] | growth [14] | growth [15] | growth [16] | growth [17] | growth [18]
1 | CC1Cc2ccccc2N1C(=O)c1ccc(C(=O)c2ccccc2)cc1 (centres undefined) | 97.6% | 74.3% | 88.4% | 143% | 71.2% | 102% | 78.9% | 96.3% | 61.7% | 91.4% | 84% | 89.1% | 95.1% | 103% | 81.1% | 127% | 101% | 
2 | O=C(O)c1ccc(CNS(=O)(=O)c2ccc3ccccc3c2)cc1 | 33.4% | 112% | 67.7% | 115% | 98.3% | 109% | 94.9% | 81% | 128% | 100% | 104% | 110% | 99.8% | 107% | 109% | 271% | 101% | 
3 | COC(=O)C1CCN(S(=O)(=O)c2ccc(-c3ccccc3)cc2)CC1 | 75.7% | 144% | 81.6% | 106% | 103% | 98.4% | 114% | 117% | 116% | 102% | 129% | 111% | 102% | 99.7% | 115% | 103% | 102% | 
4 | COc1ccc(C(=O)COc2cccc(/C=C3\CSc4ccc(Cl)cc4C3=O)c2)cc1 | 20% | -13.7% (active) | 78.4% | 93.5% | 64.6% | 94.6% | 88% | 91% | 84.3% | 70.4% | 42.5% | 93.2% | -65.9% (active) |  | 53.9% | 95.2% |  | 
5 | Cc1ccc(-c2csc(N)n2)cc1 | 86.3% | 89.2% | 101% | 94% | 94% | 108% | 114% | 115% | 104% | 92.9% | 93% | 106% | 105% | 106% | 99.9% | 98.7% | 106% | 
6 | N#Cc1ccccc1C#Cc1ccccc1C#Cc1ccc(OCCCCCCOc2ccc(C#Cc3ccccc3C#Cc3ccccc3C#N)cc2)cc1 | 113% | 108% | 98.7% | 96% | 107% | 111% | 126% | 110% | 104% | 93.4% | 112% | 107% | 96.6% | 78.6% | 91.8% | 107% | 105% | 
7 | CCOC(=O)c1sc(NC(=O)COc2ccc(/C=C3\CCc4cc(OC)ccc4C3=O)cc2)nc1C | 44.3% | 42.5% | 90.5% | 103% | 92.6% | 122% | 105% | 94.4% | 86.6% | 86.6% | 51.8% | 87.1% | 99.5% | 112% |  | 104% |  | 
8 | CCSc1nc(-c2ccco2)n2nc(-c3ccco3)cc2n1 | 93% | 52.8% | 97.1% | 110% | 65.9% | 101% | 105% | 96.2% | 95.3% | 22.9% | 107% | 111% | 95.5% | 22.6% |  | 83.7% | 63.8% | 
9 | CCCCOP(=O)(OCCCC)C(C(=O)OCC)C(CC(=O)OCC)C(=O)OCC (centres undefined) | 128% | 109% | 106% | 100% |  | 105% | 123% | 108% | 113% | 114% | 114% | 104% | 106% | 93.1% | 112% | 109% | 111% | 112%
10 | O=C(Nc1ccc(Cl)cc1)Nc1ccccc1CNc1nc(Nc2ccc(OCCN3CCCC3)cc2)ncc1Cl | 1.33% (active) | -24.2% (active) |  | 105% | -47.4% (active) | 91.6% | -77.9% (active) | 96.4% | -35.9% (active) | 105% | 77.6% | -28.9% (active) | -14.9% (active) | -10.5% (active) | -28.7% (active) | -21.1% (active) | 11.3% | 15.8%
11 | O=C(COc1ccc(/C=C2\Oc3ccc4ccccc4c3C2=O)cc1)c1ccc(Cl)cc1 | 26.8% | 62.1% | 100% | 113% | 94.6% | 104% | 127% | 91.7% | 107% | 79.4% |  | 101% | 103% | 58.5% | 96.7% | 134% | 99.5% | 
12 | COc1cc(/C=C/c2cc(/C=C/c3ccc(O)c(OC)c3)n(C(=O)Cc3ccccc3)n2)ccc1O | 4.44% (active) | -34.2% (active) | -17% (active) | -18.7% (active) | 7.27% (active) |  | 1.55% (active) | 9.84% (active) | 21.7% | -7.75% (active) |  | -10.2% (active) | 4.63% (active) | -0.783% (active) | 1.23% (active) | 17.2% | 9.39% (active) | 11.4%
13 | CC(C)OP(=O)(OC(C)C)c1ncc(-c2ccc(C(F)(F)F)cc2)c(NC2CCCCCC2)n1 | -30.3% [33.3 µM] (active) | -40.7% [33.3 µM] (active) | 0.0612% [33.3 µM] (active) | -89.1% [33.3 µM] (active) | 2.6% [33.3 µM] (active) | 8.69% [33.3 µM] (active) | -96.8% [33.3 µM] (active) | -30.1% [33.3 µM] (active) | 3.22% [33.3 µM] (active) | -13.8% [33.3 µM] (active) | -95% [33.3 µM] (active) | -75.2% [33.3 µM] (active) | -52.7% [33.3 µM] (active) |  | -93.4% [33.3 µM] (active) | -87.6% [33.3 µM] (active) | -95.8% [33.3 µM] (active) | 
14 | Cc1cc(C)cc(S(=O)(=O)n2ccc(-c3ccc4c(c3)CCC(C)(C)O4)n2)c1 | 76.5% | 73.2% | 91% | 116% | 67.3% |  | 87.9% | 92.7% | 79% | 58.2% |  | 93.8% | 88.3% | 81.5% | 77.8% | 88.2% | 82.7% | 
15 | Cc1ccc(OCC(=O)Nc2ccc(Oc3ccccc3)cc2)c([N+](=O)[O-])n1 | 82.6% | 50.7% | 79% | 84.4% | 77.4% | 71.9% | 88.7% | 113% | 43.7% | 23.4% |  | 96.7% | 96.8% | 58.3% | 69.8% | 81.1% | 93.8% | 
16 | Cc1nn(-c2ccccc2)c2nc(N)c(C3=NCCO3)nc12 | 104% | 87.2% | 95.9% | 93.3% |  | 94.2% | 114% | 82.2% | 101% | 77.5% | 92.6% | 101% | 92.6% | 83.6% | 95.8% | 101% | 104% | 94.4%
17 | Cn1cc(NC(=O)Nc2cc(C(=O)O)n(C)c2)cc1C(=O)O | 86.8% | 125% | 94.4% | 107% | 99.8% | 112% | 102% | 108% | 105% | 107% |  | 115% | 96.3% | 116% | 102% | 107% | 98.6% | 
18 | Cc1cn(C(C=O)OC(C=O)CO)c(=O)[nH]c1=O (centres undefined) | 93.9% | 107% |  | 111% | 96.9% | 103% | 109% | 103% | 107% | 99.6% | 107% | 106% | 105% | 95.1% | 103% | 119% | 103% | 102%
